Shown are actives, neighbours in structure and some others; about 7.5% of the full set was active somewhere.
FLuc modulator: firefly luciferase modulation, counter-screen for miR-21 project. P08659. purified FLuc, Km substrates, luminescence inhibition. Potency, µM (top dose mostly 57.5 µM), inactives show at the highest dose activity change, negative = inhibition, usual class: inhibitors. actives 6.9% (n = 360,000);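 also: plate controls were vehicle for no effect and reference inhibitor for full effect; nearly all actives have a fitted effect of over 55% in size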
Target sequence (P08659 whole entry, looked up): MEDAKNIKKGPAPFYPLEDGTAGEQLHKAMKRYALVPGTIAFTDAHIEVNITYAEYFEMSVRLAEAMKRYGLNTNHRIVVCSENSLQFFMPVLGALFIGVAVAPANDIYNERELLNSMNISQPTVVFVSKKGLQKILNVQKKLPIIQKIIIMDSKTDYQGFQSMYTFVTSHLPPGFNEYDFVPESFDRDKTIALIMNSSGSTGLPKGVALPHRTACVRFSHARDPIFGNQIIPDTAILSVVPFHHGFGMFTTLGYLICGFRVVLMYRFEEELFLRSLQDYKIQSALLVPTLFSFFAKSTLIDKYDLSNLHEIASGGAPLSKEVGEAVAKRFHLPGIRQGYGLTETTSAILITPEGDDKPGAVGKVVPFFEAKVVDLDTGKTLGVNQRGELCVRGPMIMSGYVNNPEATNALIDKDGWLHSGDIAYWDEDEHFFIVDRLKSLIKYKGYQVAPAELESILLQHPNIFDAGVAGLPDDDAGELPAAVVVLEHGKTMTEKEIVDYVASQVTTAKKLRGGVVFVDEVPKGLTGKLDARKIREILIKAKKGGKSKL
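Biochemical qHTS of compounds, final roughly 60 µM downward over six points, against 10 nM purified firefly luciferase using Km concentrations of substrates (10 uM D-luciferin, 10 uM ATP) in Tris acetate pH 7.5 buffer; luminescence output.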
SMN2 splice enh: enhancers of SMN2 splice variant expression; HEK293 SMN2-luciferase splicing reporter, luminescence, 30-36 h; actives 2.8% (n = 210,000); Potency, µM (series often up to 46.1 µM), without a hit: at the top dose activity change, positive = activation, hits mostly activators; also: % of control where 0% means no effect; nearly all actives have a fitted effect of over 55% in size
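qHTS luciferase splicing reporter: luminescence rises when SMN2 exon 7 is included in transfected HEK293 cells. Compound exposure lasted 30-36 h at 37C, with 4.5 mM final sodium butyrate as control, followed by a ONE-Glo read.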
NPC1 promoter act: NPC1 promoter activation | Potency, µM (top dose mostly 9.22 µM), inactives show at the top dose activation, actives largely listed as activators | AID 485313 | Huh7 NPC1 promoter luciferase reporter, 24 h | actives 2.4% (n = 320,000); also: % of control where 0% means no effect; nearly all actives have a fitted effect of over 60% in size
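Luciferase expression driven by the NPC1 promoter was measured in stably transfected Huh7 cells after a 24 h compound incubation, using a luciferase reagent and a luminescence read.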
Rab9 promoter act: Rab9 promoter activation; actives 2.8% (n = 320,000); Potency, µM (highest dose often 9.22 µM), for the others: top-dose activation, negative = inhibition, hits mostly activators; AID 485297; Huh7 Rab9 promoter-luciferase reporter, luminescence, 24 h; also: % of control where 0% means no effect; nearly all actives have a fitted effect of over 60% in size
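Rab9 promoter-driven luciferase in stably transfected Huh7 cells; 1500 cells/well rested 2 h, exposed to compound in DMSO for 24 h at 37 °C, 5% CO2. Luminescence read 10 min after adding luciferase reagent at ambient temperature.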
KinaseGlo FLuc: Kinase-Glo luciferase inhibition (counter-screen); Potency, µM (doses to about 38.3 µM), without a hit: at the highest dose activity change, negative = inhibition, hits mostly inhibitors; actives 0.28% (n = 200,000); Kinase-Glo luciferase, ATP luminescence, 8 min; also: % is scaled to controls: 0 for no effect and ±100 for the full control effect; nearly all actives have a fitted effect of over 60% in size
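Light output from Kinase-Glo luciferase with luciferin and 10 uM ATP in 50 mM imidazole pH 7.2, KCl, MgCl2, Tween 20, BSA; compound pin-delivered, 8-min ambient incubation, then luminescence read.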
ELG1 genotoxic: genotoxicity induction in ELG1-luciferase HEK293T cells | actives 1.3% (n = 330,000) | AID 504466 | HEK293T ELG1-luciferase reporter, luminescence, 16 h | Potency, µM (titrated, usually from 46 µM), for inactives: at the top dose activity change, positive = activation, usual class: activators; also: % of control where 0% means no effect; nearly all actives have a fitted effect of over 60% in size
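16 hr compound incubation (37 °C, 5% CO2) of HEK293T cells carrying luciferase-tagged ELG1; luciferase then measured by ONE-Glo luminescence after 30 min at RT.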
* = called active by the depositor; ? = inconclusive; / = no result given; [ ] = dose if it differs, or a comment. Calls follow the shape of the dose curve; as a rule, active = well fitted curve in the direction sought with a large enough effect; inconclusive = small, poorly fitted or top-dose-only effect, or another doubt; inactive = no such curve, though single readings can be large; an effect the other way counts as inactive or inconclusive. Potency is read from the fitted curve at half-maximal effect.

SMILES | FLuc modulator | SMN2 splice enh | NPC1 promoter act | Rab9 promoter act | KinaseGlo FLuc | ELG1 genotoxic
Cc1cccc(-c2cc3c(N=O)c4ccccc4c-3n[nH]2)c1 | 0.54µM* | 3.2µM* | 0.71µM* | 1.3µM* | 10µM* | ?
O=C(CSc1nnc(NC(=O)c2ccccc2Cl)s1)Nc1ccc2c(c1)oc1ccccc12 | 0.95µM* | 35µM* | 3.5µM* | ? | -10% | ?
Cn1c(=O)c2cc(C(=O)N3CCN(c4ccc(Cl)cc4)CC3)sc2c2ccccc21 | -2% | 5% | / | / | / | /
CCOc1ccc2nc(NS(=O)(=O)c3cccs3)sc2c1 | ? | / | -2% | 8% | / | 1%
Cc1ccc(N=c2c([N+](=O)[O-])nn(-c3ccc(Cl)cc3)n2O)cc1C | -10% | 4% | 1.6µM* | 1.3µM* | -3% | -4%
O=C(Nc1ccc2c(c1)OCCO2)c1cncc(Br)c1 | 4.8µM* | 10µM* | 3.5µM* | 1.4µM* | -8% | ?
CCOC(=O)c1cccc(NC(=O)CCS(=O)(=O)c2ccc3c(c2)CC(=O)N3C)c1 | -5% | / | / | / | / | /
S=C(NCCc1ccccc1)NN=C1CCCCCC1 | 17µM* | 13µM* | ? | ? | -2% | ?
O=C(/C=C/c1ccccc1)Nc1scc(-c2ccccc2)c1C(=O)O | 3µM* | 11µM* | 2.5µM* | 1.6µM* | -11% | 12%
O=C(O)c1ccc(-c2nc3ccccc3s2)o1 | 6µM* | / | ? | ? | / | 12%
COc1cc(C2C(C(=O)c3cc4ccccc4o3)=C(O)C(=O)N2CCN2CCOCC2)ccc1OCCC(C)C (stereo not drawn) | -1% | / | -1% | -1% | / | 2%
C=CCn1c(-c2cc(-c3ccc(C)cc3)nc3ccccc23)n[nH]c1=S | 11µM* | 4% | -1% | -4% | -3% | -7%
CCCCCCSC1=C(C#N)C(=O)NC2(CCCCC2)S1 | 24µM* | 19% | 3% | -2% | 1% | ?
COC(=O)CN(C)C(=O)c1ccc2nc(Cc3cccc(Cl)c3)oc2c1 | 24µM* | / | 2.8µM* | 3.5µM* | / | ?
O=[N+]([O-])c1nn(-c2ccc3c(c2)OCCO3)n(O)c1=Nc1ccc(Cl)cc1 | ? | -60% | -5% | -8% | -4% | 1%
Cc1ccc(CNC(=O)C(C(C)C)N2Cc3ccccc3C2=O)cc1 (stereo not drawn) | -2% | / | / | / | / | /
N/C(=N\OC(=O)C(c1ccccc1)c1ccccc1)c1ccccn1 | 5% | -4% | -2% | -2% | 5% | 6%
O=C(Nc1ccccc1N1CCCCC1)c1ccc(-c2cccc(Cl)c2)o1 | -11% | -40% | 3% | -2% | -3% | 4%
Clc1cccc(-n2ncc3c(N4CCCCC4)ncnc32)c1 | 0.43µM* | / | / | / | / | /
CNC(=S)SCCOc1ccc(C)cc1 | 15µM* | 16% | 1% | 4% | 2% | 0%
CC(=O)N1CCc2cc(NC(=O)c3ccc(C)cc3)ccc21 | 3.8µM* | 11µM* | ? | 0.56µM* | -2% | ?
COC(=O)Sc1nnc(-c2ccc(Br)cc2)o1 | 19µM* | -15% | 2% | 1% | -1% | 7%
Oc1c(Cl)cc(Cl)cc1/C=C/c1ccc2cccc(O)c2n1 | ? | -20% | -35% | -32% | 2% | -15%
CCN(CC)S(=O)(=O)c1cc(C(=O)NC2=NCCS2)ccc1Cl | ? | -5% | 6% | -2% | -4% | 1%
Cc1ccccc1C(=O)NC1(C(F)(F)F)C(=O)Nc2c1c(=O)[nH]c(=O)n2CCc1ccccc1 (stereo not drawn) | -13% | / | / | / | / | /
SMILES | FLuc modulator | SMN2 splice enh | NPC1 promoter act | Rab9 promoter act | KinaseGlo FLuc | ELG1 genotoxic
CC(=O)Nc1cccc(NC(=O)Cn2cnc3c2c(=O)n(C)c(=O)n3C)c1 | 3% | 7% | / | / | / | /
CS(=O)(=O)c1ccc(-c2cn3cc(C(=O)O)ccc3n2)cc1 | 2.7µM* | -21% | 1% | -2% | -26% | -7%
N#Cc1c(/N=C/c2cc3ccccc3s2)sc2c1CCC2 | ? | 10µM* | 1.4µM* | 1.4µM* | -2% | ?
COc1ccc(C2=C(C(C)=O)Sc3nnc(-c4ccc(C)cc4)n3N2C(C)=O)cc1OC | 0% | / | / | / | / | /
O=C(O)c1ccccc1/C=N\N=C1c2ccccc2-c2ccccc21 | / | -4%[9.22 µM] | / | / | 1%[7.66 µM] | /
O=[N+]([O-])c1ccc(Nc2ccc(F)cc2)cc1 | -3% | / | -1% | 2% | / | -2%
OC[C@@H]1O[C@@H](O)[C@H](N=Cc2ccc3c(c2)OCO3)[C@@H](O)[C@@H]1O | / | 4%[9.22 µM] | / | / | 1%[7.66 µM] | /
O=C(/C=C/c1c(Cl)cccc1Cl)NCc1ccco1 | 0% | 8% | -3% | ? | 6% | 8%
O=S(=O)(NCC(c1ccco1)S(=O)(=O)c1cccs1)c1ccc(F)c(C(F)(F)F)c1 (stereo not drawn) | -12% | / | / | / | / | /
Fc1ccccc1-c1cc2ccccc2cn1 | 4.8µM* | / | ? | -1% | / | ?
Cc1ccc(CSc2nc3cccnc3n2Cc2ccc(C(=O)NC3CCCCC3)cc2)cc1 | 0.34µM* | / | / | / | / | /
CC(C)(C)NC(=O)Nc1nnc(SCC(=O)NC2CCCCC2)s1 | 11µM* | / | 17% | 20% | / | 1%
Cc1nnc(NC(=O)c2ccc(-c3cccc(C(F)(F)F)c3)o2)s1 | 3% | ? | 2% | 11% | 2% | 3%
Brc1cc2c(cc1/C=N/Nc1nc3ccccc3s1)OCO2 | -19% | ? | ? | ? | -5% | 18µM*
O=C(Nc1ccc2c(c1)OCCO2)C(=O)c1c[nH]c2ccccc12 | 0.19µM* | / | ? | 0.1µM* | / | ?
CCOC(=O)c1c(C)oc2nc(C)nc(NCc3ccc(OC)cc3OC)c12 | -7% | / | / | / | / | /
CCc1nn(CC(=O)NCCCOC)c(=O)c2cc3occc3n12 | 1% | 7% | / | / | / | /
Cc1cccc(-c2noc(-c3ccno3)n2)c1 | 21µM* | / | 29% | ? | / | ?
O=c1cc(-c2ccccc2Cl)oc2cc(O)cc(O)c12 | 27µM* | -5% | 7% | 12% | 0% | 5%
Cc1ccc(Nc2c(-c3ccc(N4CCOCC4)cc3)nc3cccc(C)n23)cc1 | ? | -4% | / | / | / | /
Nc1cc(S(=O)(=O)O)cc2ccc(S(=O)(=O)O)cc12 | / | 1%[9.22 µM] | / | / | -1%[7.66 µM] | /
COc1cccc(/C=N/NC(=O)C(C)Cn2cnc3ccccc32)c1 (stereo not drawn) | 15µM* | / | -3% | -5% | / | -7%
Cc1ccc(-c2noc(C(C)NS(=O)(=O)c3ccc(C)cc3)n2)cc1 (stereo not drawn) | -14% | / | / | / | / | /
Cc1cccc(-c2cc(C(=O)NCCCn3ccnc3)c3ccccc3n2)c1 | 15µM* | -12% | -1% | -3% | -7% | 2%
O=C(Nc1ccccc1)c1cccc(-c2nnc(-c3ccccc3)o2)c1 | -12% | 1µM* | 2µM* | 4µM* | 3% | ?
CCc1ccc(NC(=O)c2ccc3c(O)c(S(=O)(=O)c4ccc(Cl)cc4)c(=O)[nH]c3c2)cc1 | 7.6µM* | / | / | / | / | /

From PubChem BioAssay
